Data on 72 compounds can be found in PubChem BioAssay AID602342 (Broad Institute, 2012).

Molecules are shown by their SMILES. Among all 340,000 compounds or so, about 1,000 (0.29%) were called active.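 The calls were made as follows: active = mean replicate activation score at least 90 and every replicate individually at or above 90; inconclusive = only one of the two criteria met; inactive = neither criterion met.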 The full list was thinned out, with actives kept by preference.

This assay is described as follows: miR-122 Renilla sensor signal increase in Huh7, primary screen, miR-122 inhibitor project, cell-based, single point, plate reader (AID 602342).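 Also: higher luciferase means less miR-122 activity so hits act as miR-122 inhibitors.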 The following applies: Huh7 miR-122 Renilla luciferase sensor, 48 h, stronger effect = higher value, neutral wells = 0, positive control = 100; at 16.7 µM unless noted.
On to `CCC(=O)N1[C@@H](CO)[C@@H]2c3ccccc3N(C(=O)c3ccccc3F)C[C@@H]21`, for which the activation (reporter increase) was -12.6% (inactive). Next, `CC(C)NC(=O)N(C)C[C@H]1Oc2ncc(C#CC3CCCCC3)cc2C(=O)N([C@H](C)CO)C[C@@H]1C`: -2.95% (inactive). Next, `CN(C)C(=O)[C@@H]1[C@@H](CO)[C@@H]2Cn3c(cccc3=O)[C@H]1N2CC1CCCCC1`: -3.4% (inactive); `O=C(/C=C/c1ccc2c(c1)OCCO2)c1ccc(O)cc1`: 7.01% [at 12.5 µM] (inactive).

For the compound `CS(=O)(=O)N(CC(=O)Nc1ccc(F)cc1)C1CCCCC1`, the activation (reporter increase) is 0.106% [at 12.5 µM] (inactive).

Turning to `C[C@@H]1CN([C@@H](C)CO)C(=O)Cc2cc(NC(=O)Nc3ccc(F)cc3)ccc2O[C@@H]1CN(C)C`, the activation (reporter increase) was -1.94% (inactive). As for `Cc1sc2ncnc(SCC(=O)NC3CCS(=O)(=O)C3)c2c1C` (configuration not stated), the activation (reporter increase) was -0.478% [at 12.5 µM] (inactive). Next, `Cc1cc(C(C)(C)C)cc(S(=O)(=O)Nc2ccc(C(=O)O)cc2)c1C`: 165% [at 12.5 µM] (active); `CCOc1ccc(C)cc1S(=O)(=O)NC1CCCCCC1`: 67.9% [at 12.5 µM] (inactive); `Cc1ccc(S(=O)(=O)NC2CCCCCC2)cc1C(N)=O`: 62.2% [at 12.5 µM] (inactive). Next, `CCOc1ccc(S(=O)(=O)Nc2ccncc2)c(C)c1C`: 20.9% [at 12.5 µM] (inactive); `O=C(/C=C(O)/C=C/c1ccc(O)cc1)/C=C/c1ccc(O)cc1`: 140% [at 12.5 µM] (active); `C[C@@H]1CN([C@@H](C)CO)C(=O)Cc2cc(NC(=O)C3CC3)ccc2O[C@H]1CN(C)C(=O)NC1CCCCC1`: 0.966% (inactive). Next, `CNC(=O)C[C@@H]1CC[C@@H]2[C@H](COC[C@H](O)CN2Cc2ccc(C(F)(F)F)cc2)O1`: 1.05% (inactive). Turning to `O=C(CN1CCOCC1)Nc1cc(Cl)ccc1Cl`, the activation (reporter increase) is 101% [at 12.5 µM] (active). As for `CN1C(=O)c2cc(NC(=O)c3cscn3)ccc2OC[C@@H]2O[C@H](CC(=O)N3CCCCC3)CC[C@H]21`, the activation (reporter increase) was 4.63% (inactive). With `CC1CCCCC1NC(=O)COc1ccc(C#N)cc1` (configuration not stated), the activation (reporter increase) was -5.71% [at 12.5 µM] (inactive). Next, `CCC(=O)N(C)C[C@H]1Oc2cc(-c3ccc(C)cc3)ccc2S(=O)(=O)N([C@@H](C)CO)C[C@H]1C`: -15.3% (inactive); `C[C@@H]1CCCCO[C@@H](CN(C)S(=O)(=O)c2cn(C)cn2)[C@@H](C)CN([C@@H](C)CO)C(=O)c2cc(NC(=O)Nc3ccc(C(F)(F)F)cc3)ccc2O1`: -9.96% (inactive). The value for `CCCC#Cc1cnc2c(c1)C(=O)N([C@H](C)CO)C[C@H](C)[C@H](CN(C)S(=O)(=O)c1cn(C)cn1)O2` was -3.62% (inactive); that for `O=S(=O)(/C=C/c1ccccc1)NCCc1ccccn1` was 73.3% [at 12.5 µM] (inactive); that for `Cc1noc(C)c1S(=O)(=O)Nc1ccc(C(=O)O)cc1` was 0.153% [at 12.5 µM] (inactive). In the case of `O=C1c2ccccc2C2=Nc3ccccc3SC(c3ccccc3F)C12` (configuration not stated), the activation (reporter increase) was 162% [at 12.5 µM] (active). Turning to `COCCn1c(C)cc(C(=O)CSc2nc3ccccc3c(=O)n2C(C)COC)c1C` (configuration not stated), the activation (reporter increase) was -1.04% [at 12.5 µM] (inactive).

As to `CN1C(=O)c2cc(NS(=O)(=O)c3ccc(Cl)cc3)ccc2OC[C@H]2O[C@@H](CC(=O)O)CC[C@H]21`, the activation (reporter increase) is 37.8% (inactive). Next, `C[C@H]1CN([C@@H](C)CO)C(=O)c2cccc(NC(=O)Nc3ccc(F)cc3)c2O[C@H]1CN(C)S(=O)(=O)c1cn(C)cn1`: 4.09% (inactive); `CCCNc1ncnc2sc(C)c(C)c12`: 122% [at 12.5 µM] (active). As for `C[C@H](CO)N1C[C@H](C)[C@H](CN(C)Cc2ccc(C(=O)O)cc2)Oc2c(NC(=O)C3CCOCC3)cccc2C1=O`, the activation (reporter increase) was -5.1% (inactive). The value for `CSc1nc2ccc(NC(=O)c3c(F)cccc3F)cc2s1` was -16% [at 12.5 µM] (inactive); that for `CCCC(=O)Nc1nc2ccc(NC(=O)c3c(F)c(F)c(OC)c(F)c3F)cc2s1` was 143% [at 12.5 µM] (active). With `O=S(=O)(NC1CCCC1)c1ccc(-n2cnnn2)cc1`, the activation (reporter increase) was -2.1% [at 12.5 µM] (inactive). Next, `O=C(NNC(=O)c1ccccc1O)c1ccccc1O`: 530% [at 12.5 µM] (active). As for `Cn1cnc(S(=O)(=O)N2C[C@@H](O)COC[C@H]3O[C@@H](CC(=O)NCc4ccc(F)cc4)CC[C@@H]32)c1`, the activation (reporter increase) was 2.69% (inactive).

For `COc1ccccc1C(=O)Nc1ccccc1C(=O)Nc1ccccc1`, the activation (reporter increase) is 1.44% [at 12.5 µM] (inactive). The value for `CC(=O)NS(=O)(=O)c1ccc(NC(=S)NC(=O)C(C)(C)C)cc1` was -3.58% [at 12.5 µM] (inactive); that for `O=C(O)c1ccc(F)c(S(=O)(=O)Nc2ccccc2)c1` was 3.15% [at 12.5 µM] (inactive). Next, `COc1ccc(NC(=O)N(C)C[C@H]2Oc3ccc(NS(=O)(=O)c4ccc(C)cc4)cc3C(=O)N([C@@H](C)CO)C[C@H]2C)cc1`: 3.8% (inactive); `COc1ccc(S(=O)(=O)Nc2ccc3c(c2)C(=O)N([C@@H](C)CO)C[C@H](C)[C@@H](CN(C)C(=O)NC(C)C)OCCCC[C@H](C)O3)cc1`: 15.2% (inactive). The value for `CC(=O)N1CC[C@@H]2[C@@H](CO)N(C)c3ccc(-c4ccc(C#N)cc4)cc3[C@@H]21` was -2.99% (inactive). With `COc1ccc(NC(=O)N(C)C[C@H]2OCCCC[C@@H](C)Oc3ccc(NC(=O)NC4CCCCC4)cc3C(=O)N([C@@H](C)CO)C[C@H]2C)cc1`, the activation (reporter increase) was -3.11% (inactive). Turning to `CSc1ccc(S(=O)(=O)NC2CCCCC2)cc1`, the activation (reporter increase) is 102% [at 12.5 µM] (active).

On to `CC(C)c1cc(C(=O)O)n[nH]1`, for which the activation (reporter increase) was 143% [at 12.5 µM] (active). The value for `COc1ccc(CCNC(=O)c2ccccc2OCc2ccccc2)cc1` was -1.62% [at 12.5 µM] (inactive).

Turning to `CO[C@H]1CN(C)C(=O)c2cc(NS(=O)(=O)c3ccccc3)ccc2OC[C@H](C)N(C)C[C@@H]1C`, the activation (reporter increase) was 0.654% (inactive). For the compound `CCOC(=O)c1c(S(=O)(=O)NCC(=O)Nc2ccc(C)cc2)c(C)n(C)c1C`, the activation (reporter increase) is 3.19% [at 12.5 µM] (inactive). Next, `CS(=O)(=O)N(CC(=O)Nc1ccc(Cl)c(Cl)c1)C1CCCCC1`: 174% [at 12.5 µM] (active). Next, `Cc1ccc(C(=O)Oc2ccc(C(=S)N3CCOCC3)cc2)cc1`: -1.88% [at 12.5 µM] (inactive).

For the compound `COc1ccc(NS(=O)(=O)c2ccc(F)cc2F)cn1`, the activation (reporter increase) was -2.63% [at 12.5 µM] (inactive). The value for `Cc1ccc(C(=O)Nc2ccccc2-c2ccccc2)cc1S(=O)(=O)Nc1ccccc1` was 94% [at 12.5 µM] (active). In the case of `Cn1c(=O)n(C)c2cc(S(=O)(=O)Nc3ccc(F)cc3)ccc21`, the activation (reporter increase) was 44% [at 12.5 µM] (inactive).

As for `CCCNC(=O)Nc1ccc2c(c1)C(=O)N(C)[C@@H]1CC[C@@H](CC(=O)NC)O[C@H]1CO2`, the activation (reporter increase) was -13.3% (inactive).

Regarding `CN(C[C@@H]1[C@H](c2ccccc2)[C@@H](CO)N1Cc1ccccn1)S(C)(=O)=O`, the activation (reporter increase) was 0% (inactive). For the compound `CS(=O)(=O)N1[C@H](C(=O)NCc2ccncc2)[C@@H](CO)[C@@H]2Cn3c(ccc(C4=CCCCC4)c3=O)[C@@H]21`, the activation (reporter increase) is 1.3% (inactive). Next, `CC(C)c1cc(C(=O)N/N=C/C(Br)=C/c2ccccc2)n[nH]1`: 122% [at 12.5 µM] (active); `O=C(Oc1ccc(F)cc1)N1CCOCC1`: -3.21% [at 12.5 µM] (inactive); `Cc1noc(C)c1S(=O)(=O)NCCc1ccc(S(N)(=O)=O)cc1`: -7.32% [at 12.5 µM] (inactive). Next, `COc1ccccc1C#Cc1cnc2c(c1)C(=O)N([C@@H](C)CO)C[C@H](C)[C@@H](CN(C)C(=O)CC1CC1)O2`: -1.03% (inactive); `CN(C)CCCNC(=O)C[C@@H]1C=C[C@H](NC(=O)Cc2cccnc2)[C@H](CO)O1`: 15.8% (inactive).

`CCC(=O)N[C@H]1C=C[C@@H](CC(=O)NCC2CCCCC2)O[C@H]1CO`: the activation (reporter increase) is -4.01% (inactive). Next, `C[C@H]1CN([C@@H](C)CO)C(=O)c2cc(N(C)C)ccc2O[C@@H]1CN(C)S(=O)(=O)c1ccc(Cl)cc1`: 47.5% (inactive). For the compound `COc1ccc(S(=O)(=O)Nc2cccc3c2O[C@H](CN(C)Cc2ccc4c(c2)OCO4)[C@H](C)CN([C@@H](C)CO)C3=O)cc1`, the activation (reporter increase) is 2.28% (inactive). Next, `C[C@@H]1CCCCO[C@@H](CN(C)Cc2ccncc2)[C@H](C)CN([C@@H](C)CO)C(=O)c2cc(N(C)C)ccc2O1`: 9.37% (inactive).

`O=C(CN1CCOCC1)Nc1c(Cl)cc(Cl)cc1Cl`: the activation (reporter increase) is -6.99% [at 12.5 µM] (inactive). As to `COc1ccc(C)cc1S(=O)(=O)NC1CCCCC1`, the activation (reporter increase) was 375% [at 12.5 µM] (active).

`CCN(CC)S(=O)(=O)c1cc(C(=O)Nc2ccccn2)ccc1C`: the activation (reporter increase) was -6.4% [at 12.5 µM] (inactive).

With `O=C(CN1CCOCC1)Nc1ccc(NC(=O)CN2CCOCC2)c(Cl)c1`, the activation (reporter increase) is 4.91% [at 12.5 µM] (inactive). As to `COc1ccc(OC)c(S(=O)(=O)Nc2c(C)nn(C)c2C)c1`, the activation (reporter increase) is 21.9% [at 12.5 µM] (inactive). As to `O=C(C[C@@H]1CC[C@@H]2[C@H](COC[C@@H](O)CN2Cc2ccc(F)cc2)O1)NCc1ccncn1`, the activation (reporter increase) is 5.81% (inactive). The value for `COc1ccccc1-c1cc(NC(C)=O)c2ncc(-c3ccc(F)cc3)n2c1` was 5.94% [at 12.5 µM] (inactive); that for `Cc1ccc(S(=O)(=O)NC2CCCCCC2)cc1` was 106% [at 12.5 µM] (active). The value for `COc1ccc(OC)c(/C=N/NC(=O)c2ccc[n+](CC(=O)c3ccccc3)c2)c1` was -4.06% [at 12.5 µM] (inactive); that for `CN(C)C(=O)C[C@@H]1CC[C@H]2[C@@H](COC[C@H](O)CN2S(=O)(=O)c2ccccc2)O1` was 0.2% (inactive).
